Source: PMC10668032, “Altered binding affinity of SIX1-Q177R correlates with enhanced WNT5A and WNT pathway effector expression in Wilms tumor”
Over roughly 33,000 sequences, “e-score” has its median near -0.053; the highest 2% begin near 0.38. The sample holds the highest values, similar sequences and a random draw of the others, so the mix is not that of the screen.

What follows are sequences tested against T1, SIX1 homeodomain (reference allele) (human, UniProt Q15475 108-198) (assay: universal protein binding microarray; Universal all-10-mer PBM (8x60K, AMADID 030236), 300 nM GST-tagged protein, Alexa Fluor 488 anti-GST; buffer, salt, pH and temperature not stated (as in Berger); high values mean tight binding). Details: protein: ivt; tags: N-terminal GST; dsDNA, one strand shown.
T1 sequence: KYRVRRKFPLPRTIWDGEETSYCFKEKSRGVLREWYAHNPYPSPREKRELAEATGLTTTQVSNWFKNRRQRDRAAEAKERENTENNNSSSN
Method in brief: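 Homeodomains carrying a GST tag were produced by in vitro transcription/translation, then quantified by anti-GST western blot against a recombinant GST standard curve. Duplicate applications at 300 nM final concentration were made to universal 'all 10-mer' protein binding microarrays in 8×60K format. The Universal PBM Analysis Suite was used to express binding as 8-mer E-scores.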
For ATATGGGG, the binding signal was 0.4 ± 0.0352 E-score. For CTTCGATC, the binding signal was 0.152 ± 0.112 E-score. ACGGGTAT showed a binding signal of 0.435 ± 0.0111 E-score. With AGTACACC the binding signal was 0.209 ± 0.0287 E-score. Work on AGATCCTC yielded a binding signal of 0.329 ± 0.0109 E-score. CTCGGATC gave a binding signal of 0.396 ± 0.0127 E-score. For CCATTATA, the binding signal was 0.177 ± 0.0248 E-score. GTATCGAA gave a binding signal of 0.43 ± 0.00911 E-score. CTATAATA gave a binding signal of 0.259 ± 0.0899 E-score. AGGATCGC showed a binding signal of 0.27 ± 0.0489 E-score. Work on GCGTATCC yielded a binding signal of 0.369 ± 0.00641 E-score. With AATACGTA the binding signal was 0.237 ± 0.0731 E-score. Work on AACTGATA yielded a binding signal of 0.409 ± 0.0324 E-score. For CGTCTCGC, the binding signal was 0.167 ± 0.0173 E-score. Sequence TAGATCCA has a binding signal of 0.227 ± 0.0321 E-score. ATACCGTA was tested, and the binding signal was 0.391 ± 0.00392 E-score. With TATCATGA the binding signal was 0.382 ± 0.0397 E-score. ATCTTCAG showed a binding signal of 0.153 ± 0.0288 E-score. GGATCGAC showed a binding signal of 0.297 ± 0.113 E-score. For ATTATGTG, the binding signal was 0.171 ± 0.0412 E-score. CCATATCG showed a binding signal of 0.4544 ± 0.00281 E-score. Work on ATTGTATA yielded a binding signal of 0.308 ± 0.00631 E-score. Sequence GATCACTA has a binding signal of 0.371 ± 0.0113 E-score. With GTGATCCA the binding signal was 0.377 ± 0.0369 E-score. In the case of GAGATCCC, the binding signal is reported as 0.378 ± 0.0279 E-score. GAGTATCC gave a binding signal of 0.4205 ± 0.00087 E-score. Sequence GATAGCCC has a binding signal of 0.303 ± 0.0137 E-score. In the case of CATCTATA, the binding signal is reported as 0.251 ± 0.034 E-score. CCTATCTC was tested, and the binding signal was 0.227 ± 0.035 E-score. TCAGATAA showed a binding signal of 0.21 ± 0.0582 E-score. CCTGTATC was tested, and the binding signal was 0.365 ± 0.02 E-score. CTGTATGA showed a binding signal of 0.187 ± 0.0219 E-score. ACCTATAT gave a binding signal of 0.195 ± 0.0849 E-score. Sequence ATCAGGAA has a binding signal of 0.165 ± 0.0245 E-score. Work on AGGTGTCA yielded a binding signal of 0.45238 ± 0.000134 E-score. In the case of ACTCGTAT, the binding signal is reported as 0.205 ± 0.0218 E-score. ACATACCC gave a binding signal of 0.194 ± 0.0165 E-score. In the case of GTGATCAA, the binding signal is reported as 0.236 ± 0.0408 E-score. ACCGTCTC was tested, and the binding signal was 0.251 ± 0.0203 E-score. Work on ACAGGATC yielded a binding signal of 0.283 ± 0.00359 E-score. CAGATAGC was tested, and the binding signal was 0.171 ± 0.0462 E-score. With ATCATACG the binding signal was 0.269 ± 0.0223 E-score. In the case of AATATGGT, the binding signal is reported as 0.177 ± 0.105 E-score. Work on ATACCGAT yielded a binding signal of 0.3532 ± 0.00127 E-score. With TAGGTATA the binding signal was 0.382 ± 0.0292 E-score. Work on GATAGGGC yielded a binding signal of 0.285 ± 0.0546 E-score. For CCGTAATA, the binding signal was 0.205 ± 0.0335 E-score. In the case of AGTGTATA, the binding signal is reported as 0.291 ± 0.0334 E-score. Sequence AGAGTATA has a binding signal of 0.262 ± 0.0847 E-score. CGGATCTA gave a binding signal of 0.318 ± 0.04 E-score. For GATCATCA, the binding signal was 0.34 ± 0.00658 E-score. For ATTAAACC, the binding signal was 0.174 ± 0.0609 E-score. Work on ATCGGACC yielded a binding signal of 0.229 ± 0.0739 E-score. ACGATCCC gave a binding signal of 0.337 ± 0.0613 E-score. CCGCGATC was tested, and the binding signal was 0.354 ± 0.0349 E-score. ACTATACG gave a binding signal of 0.247 ± 0.0175 E-score. Work on ATCTCACC yielded a binding signal of 0.335 ± 0.0374 E-score. AGGGATCA showed a binding signal of 0.4493 ± 0.00351 E-score. In the case of ACACCACC, the binding signal is reported as 0.293 ± 0.0475 E-score. Work on GATCTGGC yielded a binding signal of 0.295 ± 0.0253 E-score. Sequence GGGTGATA has a binding signal of 0.4596 ± 0.00219 E-score. Sequence ATACCACC has a binding signal of 0.403 ± 0.00615 E-score. For CGTATGAA, the binding signal was 0.15 ± 0.0134 E-score. AATACTCG was tested, and the binding signal was 0.165 ± 0.0216 E-score. With ACAGGGTA the binding signal was 0.267 ± 0.0137 E-score. With ATTAACAC the binding signal was 0.258 ± 0.0441 E-score. Work on TATGATCA yielded a binding signal of 0.25 ± 0.0234 E-score. AATACCGT showed a binding signal of 0.318 ± 0.04 E-score. With CTATCCTA the binding signal was 0.198 ± 0.0137 E-score. In the case of TGATCACA, the binding signal is reported as 0.254 ± 0.0125 E-score. CTCGTATA showed a binding signal of 0.161 ± 0.055 E-score. Sequence CTGGTCTA has a binding signal of 0.201 ± 0.0694 E-score. With GATCCCCA the binding signal was 0.387 ± 0.046 E-score. AGGATCCG was tested, and the binding signal was 0.308 ± 0.0272 E-score. Sequence GATAGCAC has a binding signal of 0.236 ± 0.0609 E-score. TATCATCA showed a binding signal of 0.412 ± 0.0218 E-score. Sequence ACATCGCA has a binding signal of 0.152 ± 0.012 E-score. With AGATACTA the binding signal was 0.316 ± 0.0687 E-score. Sequence ACGTATCC has a binding signal of 0.377 ± 0.0283 E-score. Sequence ATCGTATA has a binding signal of 0.324 ± 0.00599 E-score. With AACGGTAT the binding signal was 0.234 ± 0.0543 E-score. In the case of ATCTTCGA, the binding signal is reported as 0.193 ± 0.0484 E-score. In the case of CTATGGTA, the binding signal is reported as 0.305 ± 0.0461 E-score. Work on CTCGTGTA yielded a binding signal of 0.158 ± 0.00844 E-score. For CTATCGTC, the binding signal was 0.163 ± 0.0581 E-score. With CAATCCGC the binding signal was 0.29 ± 0.0084 E-score.
